Assay results from PubChem BioAssay (NCI).
This is part of a sample that, as a whole, favours compounds with a hit. Of some 83,000 tested, about 20% had one in any assay.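 Percent growth is the endpoint: 0 to 100 indicates growth inhibition (40 means 60% inhibition), 0 means no net growth, and negative values indicate cell death.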

Legend:
Experiment in all cases: NCI-60 one-dose screen, 48 h (100 = growth as untreated, 0 = no growth, -100 = all killed); active = growth percent below 10; inactive = the rest
HCT-15 colon = conditions: 10 µM
HT29 colon = conditions: 10 µM
SNB-75 CNS = conditions: 10 µM
SNB-19 CNS = conditions: 10 µM
U251 CNS = conditions: 10 µM
PC-3 prostate = conditions: 10 µM
SK-MEL-5 melanoma = conditions: 10 µM
UACC-62 melanoma = conditions: 10 µM unless noted
LOX IMVI melanoma = conditions: 10 µM
SK-MEL-28 melanoma = conditions: 10 µM
SK-MEL-2 melanoma = conditions: 10 µM
SN12C renal = conditions: 10 µM
UO-31 renal = conditions: 10 µM
TK-10 renal = conditions: 10 µM unless noted
ACHN renal = conditions: 10 µM
A498 renal = conditions: 10 µM
MOLT-4 leukemia = conditions: 10 µM
CAKI-1 renal = conditions: 10 µM
CCRF-CEM leukemia = conditions: 10 µM

Measured: growth

CCCC[P+](c1ccccc1)(c1ccccc1)c1ccccc1
inactive: HCT-15 colon 99.5% | HT29 colon 40.9% | SNB-75 CNS 53.5% | SNB-19 CNS 55.3% | U251 CNS 30.1% | PC-3 prostate 26.8% | SK-MEL-5 melanoma 16.1% | UACC-62 melanoma 44.3% | LOX IMVI melanoma 41% | SK-MEL-28 melanoma 69.1% | SK-MEL-2 melanoma 75.7% | SN12C renal 60.1% | UO-31 renal 86.9% | TK-10 renal 74.8% | ACHN renal 84.9% | A498 renal 75.5% | MOLT-4 leukemia 59.1%

CC1CC(O)C2C3(C)CCCC2(COC3=O)C12CCC1(CCOC1=O)O2 (stereo not drawn)
inactive: HCT-15 colon 102% | HT29 colon 109% | SNB-75 CNS 96.4% | SNB-19 CNS 108% | U251 CNS 102% | PC-3 prostate 94% | SK-MEL-5 melanoma 111% | UACC-62 melanoma 114% | LOX IMVI melanoma 107% | SK-MEL-28 melanoma 111% | SK-MEL-2 melanoma 117% | SN12C renal 113% | UO-31 renal 93.3% | TK-10 renal 114% | ACHN renal 108% | CAKI-1 renal 94.7% | A498 renal 71% | CCRF-CEM leukemia 104% | MOLT-4 leukemia 114%

CN(C)/N=C/c1ccccc1O
inactive: HCT-15 colon 100% | HT29 colon 111% | SNB-75 CNS 87.8% | SNB-19 CNS 97.8% | U251 CNS 95.4% | PC-3 prostate 121% | SK-MEL-5 melanoma 103% | UACC-62 melanoma 98.4% | LOX IMVI melanoma 98.7% | SK-MEL-28 melanoma 111% | SK-MEL-2 melanoma 90.3% | SN12C renal 97.7% | UO-31 renal 92.3% | ACHN renal 97.6% | CAKI-1 renal 96.1% | A498 renal 94.5% | CCRF-CEM leukemia 100% | MOLT-4 leukemia 95.9%

O=C(O)CCCC(=O)O
inactive: HCT-15 colon 101% | HT29 colon 106% | SNB-75 CNS 85.7% | SNB-19 CNS 99.4% | U251 CNS 94.3% | PC-3 prostate 95.1% | SK-MEL-5 melanoma 102% | UACC-62 melanoma 105% | LOX IMVI melanoma 95.3% | SK-MEL-28 melanoma 102% | SK-MEL-2 melanoma 106% | SN12C renal 102% | UO-31 renal 87% | TK-10 renal 120% | ACHN renal 103% | CAKI-1 renal 105% | A498 renal 109% | CCRF-CEM leukemia 101% | MOLT-4 leukemia 103%

CCCC(C)OCC(=O)O (stereo not drawn)
inactive: HCT-15 colon 104% | HT29 colon 109% | SNB-75 CNS 85.8% | SNB-19 CNS 100% | U251 CNS 93.5% | PC-3 prostate 98.4% | SK-MEL-5 melanoma 99.8% | UACC-62 melanoma 110% | LOX IMVI melanoma 99.1% | SK-MEL-28 melanoma 97.9% | SK-MEL-2 melanoma 104% | SN12C renal 103% | UO-31 renal 86.6% | TK-10 renal 119% | ACHN renal 102% | CAKI-1 renal 97.5% | A498 renal 103% | CCRF-CEM leukemia 101% | MOLT-4 leukemia 95%

O=C(O)CSCSCC(=O)O
inactive: HCT-15 colon 98.7% | HT29 colon 107% | SNB-75 CNS 77.2% | SNB-19 CNS 96.6% | U251 CNS 94.3% | PC-3 prostate 103% | SK-MEL-5 melanoma 103% | UACC-62 melanoma 100% | LOX IMVI melanoma 97.3% | SK-MEL-28 melanoma 97.8% | SK-MEL-2 melanoma 94.8% | SN12C renal 104% | UO-31 renal 92.3% | TK-10 renal 93.6% | ACHN renal 101% | CAKI-1 renal 96.9% | A498 renal 80.4% | MOLT-4 leukemia 101%

COc1cc2nn(-c3ccccc3N)nc2cc1OC
inactive: HCT-15 colon 102% | HT29 colon 103% | SNB-75 CNS 72.6% | SNB-19 CNS 99.9% | U251 CNS 91.7% | PC-3 prostate 97.8% | SK-MEL-5 melanoma 98.4% | UACC-62 melanoma 103% | LOX IMVI melanoma 94.7% | SK-MEL-28 melanoma 109% | SK-MEL-2 melanoma 106% | SN12C renal 106% | UO-31 renal 87.6% | TK-10 renal 109% | ACHN renal 109% | CAKI-1 renal 85.6% | A498 renal 82.3% | CCRF-CEM leukemia 101% | MOLT-4 leukemia 98.9%

O=P(O)(O)OCC(O)CO (stereo not drawn)
inactive: HCT-15 colon 104% | HT29 colon 101% | SNB-75 CNS 84% | SNB-19 CNS 104% | U251 CNS 94% | PC-3 prostate 96.7% | SK-MEL-5 melanoma 102% | UACC-62 melanoma 108% | LOX IMVI melanoma 97.9% | SK-MEL-28 melanoma 98.2% | SK-MEL-2 melanoma 117% | SN12C renal 98.5% | UO-31 renal 98.7% | TK-10 renal 110% | ACHN renal 101% | CAKI-1 renal 104% | A498 renal 108% | CCRF-CEM leukemia 100% | MOLT-4 leukemia 103%
